Assay results from the supplement of paper PMC11732987, “Enantioselective OTUD7B fragment discovery through chemoproteomics screening and high-throughput optimisation” (Communications Chemistry, 2025).

Tests used:
Test in all cases: log2 ratio of Biotin-Ahx-Ub-VS probe labelling (fragment/DMSO); higher = less target engagement (more negative = stronger competition), active = hit call of the paper (q ≤ 0.05, log2 ratio ≤ -1)
Settings in all cases: compound concentration: 200 uM; treatment time: 3 h
ALG13 = biological target: T1, ALG13 (UniProt Q9NP73)
T1 sequence (whole entry): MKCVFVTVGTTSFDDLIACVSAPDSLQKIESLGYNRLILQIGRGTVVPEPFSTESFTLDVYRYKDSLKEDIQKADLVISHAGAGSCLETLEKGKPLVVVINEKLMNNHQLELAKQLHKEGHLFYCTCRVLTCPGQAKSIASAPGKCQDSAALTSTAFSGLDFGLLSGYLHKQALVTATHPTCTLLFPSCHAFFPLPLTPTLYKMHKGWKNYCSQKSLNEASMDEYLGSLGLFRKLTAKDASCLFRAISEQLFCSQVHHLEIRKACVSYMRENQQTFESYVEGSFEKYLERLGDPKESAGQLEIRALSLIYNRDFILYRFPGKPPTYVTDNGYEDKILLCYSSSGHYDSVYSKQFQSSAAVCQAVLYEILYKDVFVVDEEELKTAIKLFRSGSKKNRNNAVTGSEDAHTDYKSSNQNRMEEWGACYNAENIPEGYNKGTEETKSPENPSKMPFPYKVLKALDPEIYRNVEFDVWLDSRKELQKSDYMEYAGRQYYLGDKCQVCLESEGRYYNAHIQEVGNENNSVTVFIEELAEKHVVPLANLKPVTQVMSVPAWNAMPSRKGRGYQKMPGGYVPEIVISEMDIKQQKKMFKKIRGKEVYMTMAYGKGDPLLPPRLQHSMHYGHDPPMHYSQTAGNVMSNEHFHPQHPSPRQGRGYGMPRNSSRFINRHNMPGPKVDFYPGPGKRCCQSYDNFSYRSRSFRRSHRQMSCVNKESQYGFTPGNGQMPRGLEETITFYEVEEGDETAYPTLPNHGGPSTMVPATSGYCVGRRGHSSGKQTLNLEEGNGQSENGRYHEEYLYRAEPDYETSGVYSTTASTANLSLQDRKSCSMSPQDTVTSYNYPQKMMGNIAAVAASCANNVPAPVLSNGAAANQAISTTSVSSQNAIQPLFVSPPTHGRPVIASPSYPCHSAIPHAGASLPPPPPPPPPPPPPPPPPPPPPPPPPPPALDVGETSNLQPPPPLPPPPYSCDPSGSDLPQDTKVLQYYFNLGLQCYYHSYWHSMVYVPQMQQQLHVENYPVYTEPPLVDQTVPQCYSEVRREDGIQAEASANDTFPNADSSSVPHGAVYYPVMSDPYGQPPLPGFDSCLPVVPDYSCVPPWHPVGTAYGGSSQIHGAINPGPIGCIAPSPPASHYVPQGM
Outline: (§1)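 HEK293T lysate (495 µg per sample, in Tris/CHAPS/IGEPAL buffer with protease inhibitors) was exposed in triplicate for 3 h to fragment at 200 µM or to vehicle, then to Biotin-Ahx-Ub-VS at 0.5 µM final for 1 h. Labelled DUBs were enriched on NeutrAvidin, digested with LysC and trypsin, and analysed by diaPASEF LC-MS/MS. Spectronaut label-free quantities were normalised to the global median, and values are average log2 ratios of fragment over vehicle from an unpaired t-test. Only proteins with ≥2 unique peptides were used.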

ATXN3 = ATXN3 (UniProt P54252)
ATXN3, sequence (P54252 whole entry): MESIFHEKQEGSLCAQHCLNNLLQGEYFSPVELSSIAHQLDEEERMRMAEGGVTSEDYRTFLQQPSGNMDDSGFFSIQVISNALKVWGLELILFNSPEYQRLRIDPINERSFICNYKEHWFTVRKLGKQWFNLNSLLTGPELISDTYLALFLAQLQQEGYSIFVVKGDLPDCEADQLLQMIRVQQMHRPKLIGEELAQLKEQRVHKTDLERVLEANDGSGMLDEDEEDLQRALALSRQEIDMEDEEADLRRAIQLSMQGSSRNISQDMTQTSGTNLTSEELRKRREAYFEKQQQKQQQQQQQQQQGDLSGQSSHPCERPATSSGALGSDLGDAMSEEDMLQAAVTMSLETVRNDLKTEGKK
Outline: as §1

BAP1 = biological target: T2, BAP1 (UniProt Q92560)
T2 sequence (whole entry): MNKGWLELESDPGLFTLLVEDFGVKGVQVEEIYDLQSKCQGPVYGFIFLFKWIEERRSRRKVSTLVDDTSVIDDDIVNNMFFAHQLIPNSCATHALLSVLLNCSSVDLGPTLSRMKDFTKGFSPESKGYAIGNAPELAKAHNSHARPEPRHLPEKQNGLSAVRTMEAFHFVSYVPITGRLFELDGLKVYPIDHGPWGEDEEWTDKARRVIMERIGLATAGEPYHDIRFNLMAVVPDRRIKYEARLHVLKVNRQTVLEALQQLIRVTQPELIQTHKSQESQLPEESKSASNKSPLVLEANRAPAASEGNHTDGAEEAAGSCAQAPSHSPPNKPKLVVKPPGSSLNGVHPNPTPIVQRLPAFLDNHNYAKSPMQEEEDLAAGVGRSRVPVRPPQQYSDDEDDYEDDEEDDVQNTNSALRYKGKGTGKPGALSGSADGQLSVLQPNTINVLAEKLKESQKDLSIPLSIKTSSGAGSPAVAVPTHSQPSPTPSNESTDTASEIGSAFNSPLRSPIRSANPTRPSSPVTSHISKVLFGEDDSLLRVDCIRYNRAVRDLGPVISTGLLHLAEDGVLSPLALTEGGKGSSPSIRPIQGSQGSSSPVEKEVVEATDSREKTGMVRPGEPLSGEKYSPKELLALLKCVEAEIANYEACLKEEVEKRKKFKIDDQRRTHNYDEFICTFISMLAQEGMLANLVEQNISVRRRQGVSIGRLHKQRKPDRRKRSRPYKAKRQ
Outline: as §1

EIF3F = EIF3F (UniProt O00303)
EIF3F, sequence (O00303 whole entry): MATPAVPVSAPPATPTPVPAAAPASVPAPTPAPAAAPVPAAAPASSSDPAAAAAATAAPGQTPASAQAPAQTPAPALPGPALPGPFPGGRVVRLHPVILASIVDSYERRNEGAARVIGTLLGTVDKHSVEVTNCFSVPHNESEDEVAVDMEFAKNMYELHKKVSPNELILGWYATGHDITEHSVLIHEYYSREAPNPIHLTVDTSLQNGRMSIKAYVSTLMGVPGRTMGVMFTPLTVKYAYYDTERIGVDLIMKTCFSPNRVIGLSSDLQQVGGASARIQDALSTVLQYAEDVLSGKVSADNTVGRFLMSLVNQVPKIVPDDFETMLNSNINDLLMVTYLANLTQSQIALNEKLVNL
Outline: as §1

EIF3H = EIF3H (UniProt O15372)
EIF3H, sequence (O15372 whole entry): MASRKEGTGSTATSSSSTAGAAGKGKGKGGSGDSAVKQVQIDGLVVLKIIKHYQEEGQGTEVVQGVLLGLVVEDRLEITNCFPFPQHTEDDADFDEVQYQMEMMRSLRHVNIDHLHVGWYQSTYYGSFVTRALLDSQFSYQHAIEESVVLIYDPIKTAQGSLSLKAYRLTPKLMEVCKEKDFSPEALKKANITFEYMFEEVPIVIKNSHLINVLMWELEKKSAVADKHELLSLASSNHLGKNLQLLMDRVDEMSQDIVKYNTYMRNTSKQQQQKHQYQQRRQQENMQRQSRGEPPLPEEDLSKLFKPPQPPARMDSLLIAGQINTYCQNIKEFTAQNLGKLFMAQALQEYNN
Outline: as §1

FAM105A = biological target: T3, FAM105A (UniProt Q9NUU6)
T3 sequence (whole entry): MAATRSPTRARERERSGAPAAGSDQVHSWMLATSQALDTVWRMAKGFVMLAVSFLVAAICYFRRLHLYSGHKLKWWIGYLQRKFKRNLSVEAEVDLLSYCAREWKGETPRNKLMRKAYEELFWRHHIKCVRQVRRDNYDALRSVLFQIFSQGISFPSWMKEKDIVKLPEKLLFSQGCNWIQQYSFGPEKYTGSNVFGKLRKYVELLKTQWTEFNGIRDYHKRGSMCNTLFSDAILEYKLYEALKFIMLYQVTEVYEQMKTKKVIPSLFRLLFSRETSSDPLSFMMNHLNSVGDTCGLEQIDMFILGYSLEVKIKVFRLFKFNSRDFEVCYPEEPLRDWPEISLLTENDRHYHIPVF
Outline: as §1

OTUB1 = OTUB1 (UniProt Q96FW1)
OTUB1, sequence (Q96FW1 whole entry): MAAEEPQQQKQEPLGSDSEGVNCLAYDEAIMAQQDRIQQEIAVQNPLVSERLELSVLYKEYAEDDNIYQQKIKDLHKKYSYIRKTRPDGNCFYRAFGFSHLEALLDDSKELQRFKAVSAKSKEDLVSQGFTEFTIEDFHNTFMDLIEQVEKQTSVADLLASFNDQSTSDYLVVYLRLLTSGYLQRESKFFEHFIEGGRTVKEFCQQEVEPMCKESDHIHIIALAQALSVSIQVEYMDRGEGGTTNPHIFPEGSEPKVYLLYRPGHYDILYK
Outline: as §1

OTUD4 = biological target: T4, OTUD4 (UniProt Q01804)
T4 sequence (whole entry): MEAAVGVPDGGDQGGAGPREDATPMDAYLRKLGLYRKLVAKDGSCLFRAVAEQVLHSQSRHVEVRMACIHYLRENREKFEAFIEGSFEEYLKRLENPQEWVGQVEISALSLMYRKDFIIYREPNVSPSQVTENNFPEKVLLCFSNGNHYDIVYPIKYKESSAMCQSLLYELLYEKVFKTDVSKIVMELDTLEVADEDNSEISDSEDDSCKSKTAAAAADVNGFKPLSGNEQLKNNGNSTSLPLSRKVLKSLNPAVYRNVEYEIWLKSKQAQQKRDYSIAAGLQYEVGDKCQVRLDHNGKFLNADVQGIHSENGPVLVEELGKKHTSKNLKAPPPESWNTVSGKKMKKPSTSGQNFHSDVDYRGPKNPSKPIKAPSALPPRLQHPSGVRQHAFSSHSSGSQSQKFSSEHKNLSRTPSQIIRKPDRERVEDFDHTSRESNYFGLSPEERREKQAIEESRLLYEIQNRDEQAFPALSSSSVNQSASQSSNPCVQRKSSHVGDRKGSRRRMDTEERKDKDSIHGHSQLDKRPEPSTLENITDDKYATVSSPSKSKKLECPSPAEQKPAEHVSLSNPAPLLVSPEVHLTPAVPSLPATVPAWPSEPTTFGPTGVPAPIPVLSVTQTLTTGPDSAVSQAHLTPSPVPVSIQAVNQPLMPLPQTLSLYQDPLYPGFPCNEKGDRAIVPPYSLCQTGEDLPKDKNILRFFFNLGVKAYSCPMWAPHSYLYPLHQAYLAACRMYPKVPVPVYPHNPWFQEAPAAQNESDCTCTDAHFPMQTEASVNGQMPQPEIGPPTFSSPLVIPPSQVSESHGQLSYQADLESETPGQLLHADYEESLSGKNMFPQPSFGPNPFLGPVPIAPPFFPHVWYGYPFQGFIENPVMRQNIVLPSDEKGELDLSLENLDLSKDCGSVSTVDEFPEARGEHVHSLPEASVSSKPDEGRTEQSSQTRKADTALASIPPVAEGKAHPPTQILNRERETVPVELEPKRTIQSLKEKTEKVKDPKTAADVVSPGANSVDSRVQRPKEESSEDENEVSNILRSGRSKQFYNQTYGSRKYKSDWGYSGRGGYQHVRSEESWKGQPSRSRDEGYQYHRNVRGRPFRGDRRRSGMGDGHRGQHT
Outline: as §1

OTUD5 = biological target: T5, OTUD5 (UniProt Q96G74)
T5 sequence (whole entry): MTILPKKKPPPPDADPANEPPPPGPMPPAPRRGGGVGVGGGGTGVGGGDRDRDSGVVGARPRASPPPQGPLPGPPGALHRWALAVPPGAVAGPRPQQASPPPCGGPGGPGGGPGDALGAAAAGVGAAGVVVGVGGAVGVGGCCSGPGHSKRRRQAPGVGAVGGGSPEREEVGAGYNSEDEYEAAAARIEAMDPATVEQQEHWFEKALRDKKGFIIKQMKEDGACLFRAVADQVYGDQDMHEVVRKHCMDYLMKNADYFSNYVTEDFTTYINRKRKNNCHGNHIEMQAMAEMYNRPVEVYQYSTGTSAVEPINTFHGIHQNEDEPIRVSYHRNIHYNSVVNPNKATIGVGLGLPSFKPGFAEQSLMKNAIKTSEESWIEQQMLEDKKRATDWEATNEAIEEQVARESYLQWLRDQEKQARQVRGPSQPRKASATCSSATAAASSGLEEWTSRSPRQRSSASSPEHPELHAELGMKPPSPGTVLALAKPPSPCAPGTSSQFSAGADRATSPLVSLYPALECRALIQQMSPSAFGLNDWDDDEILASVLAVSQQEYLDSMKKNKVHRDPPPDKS
Outline: as §1

Measured: log2 ratio of Biotin-Ahx-Ub-VS probe labelling

Cc1conc1C1CN(C(=O)CCl)C1
inactive: ALG13 0.0664 | ATXN3 -0.85 | EIF3F -0.671 | EIF3H 0.138 | FAM105A 0.111 | OTUB1 -0.109 | OTUD4 -0.837 | OTUD5 -0.861
active: BAP1 -1.76
